From PubChem BioAssay (NCI) come the findings set out here.

Test systems include SK-MEL-2 melanoma; EKVX NSCLC; SN12C renal; UO-31 renal; TK-10 renal; ACHN renal; CAKI-1 renal; A498 renal; CCRF-CEM leukemia; MOLT-4 leukemia; SR leukemia; RPMI-8226 leukemia; OVCAR-8 ovarian; OVCAR-5 ovarian; OVCAR-4 ovarian; SK-OV-3 ovarian; IGROV1 ovarian; OVCAR-3 ovarian; HS 578T breast; NCI/ADR-RES ovarian.
Common to all, as to test: NCI-60 one-dose screen, 48 h (100 = growth as untreated, 0 = no growth, -100 = all killed)
Settings in all cases: 10 µM unless noted

The panel holds about 83,000 compounds, 20% with a hit somewhere; the sample as a whole holds those more often.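 Assay: single dose, 48 h. Readout: percent growth (0 = no net growth; negative = cell death). Active: <10.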 Unmarked numbers belong to inactive results. Active and inactive are the calls of the source.

With `Nc1cc(C(=O)NC[C@H]2CN(c3ccc(N4CCC(C(=O)O)CC4)cc3)C(=O)O2)ccc1Cl`, the growth in the test on SK-MEL-2 melanoma was 115%; with EKVX NSCLC, 95.3%; with SN12C renal, 98.8%; in the test on UO-31 renal, 80.4%; with TK-10 renal, 104%; in the test on ACHN renal, 101%. The growth in the test with CAKI-1 renal is 87.7%; in the test with A498 renal, 95.8%; in the test with CCRF-CEM leukemia it was 104%; with MOLT-4 leukemia, 99.4%; with SR leukemia, 95.4%; in the test with RPMI-8226 leukemia, 100%. For the same molecule, the growth in the test on OVCAR-8 ovarian was 103%; in the test on OVCAR-5 ovarian, 96.1%; with OVCAR-4 ovarian, 107%; in the test on SK-OV-3 ovarian, 113%; in the test with IGROV1 ovarian it was 103%; in the test with OVCAR-3 ovarian it was 114%. Further, the growth with HS 578T breast was 107%; in the test on NCI/ADR-RES ovarian, 103%.
Consider `CC1CCc2c(C(=O)Nc3ncc(Cc4cccc([N+](=O)[O-])c4)s3)csc2C1` (stereo not given), for which the growth in the test on SK-MEL-2 melanoma is 52.7%; in the test with EKVX NSCLC, 25.6%; in the test with SN12C renal, 41.7%; in the test on UO-31 renal, 32.4%; in the test with TK-10 renal, 46.7%; in the test with ACHN renal it was 30.5%. The growth was 19.2% in the test with CAKI-1 renal; 10.7% with A498 renal; 16.8% in the test on CCRF-CEM leukemia; 26% in the test on MOLT-4 leukemia; 26.7% with SR leukemia; 33% with RPMI-8226 leukemia. Besides, the growth with OVCAR-8 ovarian was 26.4%; in the test on OVCAR-5 ovarian, 34.7%; in the test on OVCAR-4 ovarian, 39.3%; with SK-OV-3 ovarian, 21.6%; in the test on IGROV1 ovarian, 30.7%; in the test on OVCAR-3 ovarian, 1.09% (active). Further, the growth is 19.1% in the test with HS 578T breast and 15.6% in the test on NCI/ADR-RES ovarian.
Regarding `O=C1NC(=O)C(Cc2ccc(OCc3ccc(-c4ccc(Cl)cc4Cl)cc3)cc2)S1` (stereo not given), the growth with SK-MEL-2 melanoma was 49.8%; in the test on EKVX NSCLC, 37.8%; with SN12C renal, 59.5%; in the test on UO-31 renal it was 34.1%; with TK-10 renal, 72.9%; in the test with ACHN renal, 55.2%. Besides, the growth in the test with CAKI-1 renal is 32.7%; with A498 renal, 83.4%; in the test with CCRF-CEM leukemia, 42.2%; in the test on MOLT-4 leukemia, 17%; with SR leukemia, 29.3%; in the test on RPMI-8226 leukemia, 38.5%. Further, the growth is 42.6% in the test on OVCAR-8 ovarian; 80.6% with OVCAR-5 ovarian; 47.4% in the test with OVCAR-4 ovarian; 61.8% with SK-OV-3 ovarian; 52.2% in the test on IGROV1 ovarian; 65.7% in the test on OVCAR-3 ovarian. Besides, the growth was 65.1% with HS 578T breast and 22.7% in the test with NCI/ADR-RES ovarian.
Turning to `COC(=O)[C@@H](CCCCNC(=O)[C@]12CCC(C)(C)C[C@@H]1C1=CC[C@@H]3[C@@]4(C)C/C(=C/c5ccco5)C(=O)C(C)(C)[C@@H]4CC[C@@]3(C)[C@]1(C)CC2)NC(=O)[C@]12CCC(C)(C)C[C@@H]1C1=CC[C@@H]3[C@@]4(C)C/C(=C/c5ccco5)C(=O)C(C)(C)[C@@H]4CC[C@@]3(C)[C@]1(C)CC2`, the growth with SK-MEL-2 melanoma was 108%; with EKVX NSCLC, 105%; in the test with SN12C renal, 98.7%; with UO-31 renal, 79.2%; with TK-10 renal, 102%; in the test with ACHN renal it was 107%. Also, the growth in the test with CAKI-1 renal was 98.5%; in the test with A498 renal, 116%; in the test on CCRF-CEM leukemia, 99.3%; in the test on MOLT-4 leukemia, 97%; in the test on SR leukemia it was 87.9%; with RPMI-8226 leukemia, 100%. Besides, the growth with OVCAR-8 ovarian was 104%; in the test with OVCAR-5 ovarian, 108%; with OVCAR-4 ovarian, 127%; with SK-OV-3 ovarian, 106%; with IGROV1 ovarian, 107%; with OVCAR-3 ovarian, 115%. Besides, the growth with HS 578T breast is 104%; with NCI/ADR-RES ovarian it was 112%.
Take `Nc1ncc(-c2ccc3ncnc(Nc4cccc(Cl)c4)c3c2)cn1`: the growth was 50.1% in the test on SK-MEL-2 melanoma; 1.79% (active) in the test with EKVX NSCLC; 45.9% in the test with SN12C renal; 26.2% with UO-31 renal; -14.8% (active) with TK-10 renal; 21.5% in the test on ACHN renal. Besides, the growth with CAKI-1 renal is 25.6%; in the test with A498 renal it was -9.82% (active); in the test on CCRF-CEM leukemia, 40.5%; in the test on MOLT-4 leukemia, 21.7%; in the test with SR leukemia it was 33.6%; with RPMI-8226 leukemia, 44.5%. In addition, the growth in the test with OVCAR-8 ovarian was 46.8%; in the test on OVCAR-5 ovarian it was 26.4%; in the test on OVCAR-4 ovarian, 70%; in the test on SK-OV-3 ovarian it was -10% (active); in the test on IGROV1 ovarian, 5.88% (active); in the test with OVCAR-3 ovarian, 27.3%. The growth in the test on HS 578T breast was 16.4%; with NCI/ADR-RES ovarian, 52.2%.
Take `N#CC1=C(c2ccccc2)Nc2c(c(-c3ccc(Cl)cc3)nn2-c2ccccc2)C12C(=O)Nc1ccc(Cl)cc12` (stereo not given): the growth is 94.8% in the test with SK-MEL-2 melanoma; 61.6% in the test with EKVX NSCLC; 84.9% in the test with SN12C renal; 47.8% in the test with UO-31 renal; 73.7% in the test on TK-10 renal; 80.6% with ACHN renal. In addition, the growth with CAKI-1 renal was 44.5%; in the test on A498 renal, 69%; in the test with CCRF-CEM leukemia, 61.4%; in the test with MOLT-4 leukemia, 52.5%; in the test with SR leukemia, 53.9%; in the test with RPMI-8226 leukemia, 47.4%. The growth was 84% with OVCAR-8 ovarian; 82.6% in the test with OVCAR-5 ovarian; 87.8% in the test with OVCAR-4 ovarian; 90.8% in the test with SK-OV-3 ovarian; 57.1% in the test with IGROV1 ovarian; 88.1% with OVCAR-3 ovarian. The growth in the test with HS 578T breast was 62.2%; with NCI/ADR-RES ovarian, 87.8%.
As for `N#Cc1ccc(O)c(C2=NCC(c3ccccc3)O2)c1` (stereo not given), the growth with SK-MEL-2 melanoma was 50.6%; with EKVX NSCLC, 37.1%; in the test with SN12C renal, 41.7%; with UO-31 renal, 20.1%; with TK-10 renal it was 52.2%; with ACHN renal, 40.5%. The growth with CAKI-1 renal is 8.26% (active); in the test on A498 renal, 63.5%; in the test on CCRF-CEM leukemia, 28.1%; with MOLT-4 leukemia, 18.7%; in the test on SR leukemia, 38%; in the test on RPMI-8226 leukemia, 33.3%. The growth in the test with OVCAR-8 ovarian was 19.6%; in the test with OVCAR-5 ovarian, 84%; in the test on OVCAR-4 ovarian, 9.62% (active); in the test on SK-OV-3 ovarian, 45.3%; in the test on IGROV1 ovarian it was 33.1%; with OVCAR-3 ovarian, 7.61% (active). In addition, the results for the growth in the test on HS 578T breast and in the test with NCI/ADR-RES ovarian were 77.2% and 1.45% (active), respectively.
